The text below walks through data of the supplement of paper PMC9492666.

Counter-ions that a name gives are not always drawn.

In one assay the test system is HCC1937. Put plainly: relative cell viability, compound + RSL3, vs DMSO (fraction of DMSO control); higher = less growth inhibition. The conditions noted are these: 72 h.
A further assay relates to MDA-MB-231. The description is as above. To be noted: 72 h.
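Also: breast cancer cell viability read out with the CCK-8 kit after co-treatment of each compound with the ferroptosis inducer RSL3.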

In the case of `CC(C)[C@H]1CC[C@H](C(=O)N[C@H](Cc2ccccc2)C(=O)O)CC1` [Nateglinide] + COC(=O)c1ccc([C@H]2c3[nH]c4ccccc4c3C[C@H](C(=O)OC)N2C(=O)CCl)cc1 [RSL3], the relative cell viability is 0.594 in the assay on HCC1937 and 0.487 with MDA-MB-231.

As to `Nc1ccc(C(=O)O)c(O)c1` [Aminopar] + COC(=O)c1ccc([C@H]2c3[nH]c4ccccc4c3C[C@H](C(=O)OC)N2C(=O)CCl)cc1 [RSL3], the relative cell viability in the assay with HCC1937 stood at 0.822; with MDA-MB-231, 0.662.

Consider `O=C(CCCCc1ccc2c(c1)OCO2)N1CCCCC1` + COC(=O)c1ccc([C@H]2c3[nH]c4ccccc4c3C[C@H](C(=O)OC)N2C(=O)CCl)cc1 [RSL3], for which the relative cell viability in the assay on HCC1937 was determined as 0.262; in the assay on MDA-MB-231 it was 0.562.

For the compound `CS(=O)(=O)c1ccc(-c2nnc(/C=C/c3nnc(-c4ccc(C#N)cc4)o3)n2-c2ccccc2Cl)nc1` + COC(=O)c1ccc([C@H]2c3[nH]c4ccccc4c3C[C@H](C(=O)OC)N2C(=O)CCl)cc1 [RSL3], the relative cell viability in the assay on HCC1937 came out at 0.508; in the assay on MDA-MB-231, 0.502.

On to `CCN(CC)c1ccc(C=NNC(=O)c2ccncc2)c(O)c1` + COC(=O)c1ccc([C@H]2c3[nH]c4ccccc4c3C[C@H](C(=O)OC)N2C(=O)CCl)cc1 [RSL3], for which the figures for the relative cell viability in the assay on HCC1937 and with MDA-MB-231 were 0.265 and 0.611, respectively.

As for `CC1(C)CC[C@]2(C(=O)O[C@@H]3O[C@H](CO)[C@@H](O)[C@H](O)[C@H]3O)CC[C@]3(C)C(=CC[C@@H]4[C@@]5(C)CC[C@H](O[C@@H]6O[C@H](C(=O)O)[C@@H](O)[C@H](O)[C@H]6O[C@@H]6O[C@H](CO)[C@@H](O)[C@H](O)[C@H]6O)C(C)(C)[C@@H]5CC[C@]43C)[C@@H]2C1` [Ginsenoside Ro] + COC(=O)c1ccc([C@H]2c3[nH]c4ccccc4c3C[C@H](C(=O)OC)N2C(=O)CCl)cc1 [RSL3], the figures for the relative cell viability in the assay on HCC1937 and with MDA-MB-231 were 0.375 and 0.478, respectively.

On to `Nc1ccc(O)c(C(=O)O)c1` [Mesalamine] + COC(=O)c1ccc([C@H]2c3[nH]c4ccccc4c3C[C@H](C(=O)OC)N2C(=O)CCl)cc1 [RSL3], for which the relative cell viability came to 0.635 in the assay with HCC1937 and 0.592 in the assay with MDA-MB-231.

As to `CN1CCN(c2ccc(/C=C(\C#N)c3ccccc3Br)cc2)CC1` [DG172 (dihydrochloride)] + COC(=O)c1ccc([C@H]2c3[nH]c4ccccc4c3C[C@H](C(=O)OC)N2C(=O)CCl)cc1 [RSL3], the relative cell viability was 0.373 in the assay with HCC1937 and 0.61 in the assay on MDA-MB-231.

`CCOC(=O)c1c(NC(=O)CN2CCN(C(=O)c3ccco3)CC2)sc2c1CCC2` + COC(=O)c1ccc([C@H]2c3[nH]c4ccccc4c3C[C@H](C(=O)OC)N2C(=O)CCl)cc1 [RSL3]: the relative cell viability in the assay with HCC1937 came out at 0.384; with MDA-MB-231, 0.476.

Turning to `Cc1coc2c1C(=O)C(=O)c1c-2ccc2c(C)cccc12` [Tanshinone I] + COC(=O)c1ccc([C@H]2c3[nH]c4ccccc4c3C[C@H](C(=O)OC)N2C(=O)CCl)cc1 [RSL3], the relative cell viability in the assay with HCC1937 was 0.218; with MDA-MB-231 it was 0.305.

Consider `O=C(Nc1ccccc1)N1CCN(c2nc(-c3ccccc3)ns2)CC1` + COC(=O)c1ccc([C@H]2c3[nH]c4ccccc4c3C[C@H](C(=O)OC)N2C(=O)CCl)cc1 [RSL3], for which the figures for the relative cell viability in the assay with HCC1937 and with MDA-MB-231 were 0.281 and 0.406, respectively.

As for `O=C(Nc1cccnc1)N1CCC(Cc2cccc(Oc3ccc(C(F)(F)F)cn3)c2)CC1` + COC(=O)c1ccc([C@H]2c3[nH]c4ccccc4c3C[C@H](C(=O)OC)N2C(=O)CCl)cc1 [RSL3], the relative cell viability turned out to be 0.727 with HCC1937 and 0.644 in the assay on MDA-MB-231.

As for `O=C(O)CC[C@H](O)C(=O)O` [L-2-Hydroxyglutaric acid disodium] + COC(=O)c1ccc([C@H]2c3[nH]c4ccccc4c3C[C@H](C(=O)OC)N2C(=O)CCl)cc1 [RSL3], the relative cell viability in the assay with HCC1937 came to 0.554; in the assay with MDA-MB-231, 0.76.

Turning to `Cc1cc([N+](=O)[O-])ccc1NS(=O)(=O)c1cc(Cl)ccc1Cl` + COC(=O)c1ccc([C@H]2c3[nH]c4ccccc4c3C[C@H](C(=O)OC)N2C(=O)CCl)cc1 [RSL3], the relative cell viability worked out at 0.264 in the assay on HCC1937 and 0.515 in the assay with MDA-MB-231.

As to `C[C@H](CCC(=O)O)[C@H]1CC[C@H]2[C@@H]3C[C@H](O)[C@@H]4C[C@H](O)CC[C@]4(C)[C@H]3CC[C@]12C` [Hyodeoxycholic acid] + COC(=O)c1ccc([C@H]2c3[nH]c4ccccc4c3C[C@H](C(=O)OC)N2C(=O)CCl)cc1 [RSL3], the relative cell viability in the assay on HCC1937 was 0.829; with MDA-MB-231 it was 0.611.

As to `CC(C)OC(=O)C(C)(C)Oc1ccc(C(=O)c2ccc(Cl)cc2)cc1` [Fenofibrate] + COC(=O)c1ccc([C@H]2c3[nH]c4ccccc4c3C[C@H](C(=O)OC)N2C(=O)CCl)cc1 [RSL3], the results for the relative cell viability in the assay on HCC1937 and in the assay on MDA-MB-231 were 0.681 and 0.606, respectively.

As to `CC(C)CCC[C@@H](C)[C@H]1CC[C@H]2[C@@H]3CC=C4C[C@@H](O)CC[C@]4(C)[C@H]3CC[C@]12C` [Cholesterol] + COC(=O)c1ccc([C@H]2c3[nH]c4ccccc4c3C[C@H](C(=O)OC)N2C(=O)CCl)cc1 [RSL3], the figures for the relative cell viability in the assay on HCC1937 and in the assay with MDA-MB-231 were 0.8 and 0.611, respectively.

For `O=S(=O)(O)c1ccc2cc(N=Nc3cc(S(=O)(=O)O)c4cccnc4c3O)ccc2c1` + COC(=O)c1ccc([C@H]2c3[nH]c4ccccc4c3C[C@H](C(=O)OC)N2C(=O)CCl)cc1 [RSL3], the figures for the relative cell viability with HCC1937 and in the assay with MDA-MB-231 were 0.511 and 0.744, respectively.

As for `c1cc(-c2cnn3cc(-c4ccc(OCCN5CCCCC5)cc4)cnc23)ccn1` [Dorsomorphin dihydrochloride] + COC(=O)c1ccc([C@H]2c3[nH]c4ccccc4c3C[C@H](C(=O)OC)N2C(=O)CCl)cc1 [RSL3], the figures for the relative cell viability with HCC1937 and with MDA-MB-231 were 0.111 and 0.286, respectively.

On to `NC(N)=N/N=C/c1cccc(Cl)c1Cl` [Raphin1 acetate] + COC(=O)c1ccc([C@H]2c3[nH]c4ccccc4c3C[C@H](C(=O)OC)N2C(=O)CCl)cc1 [RSL3], for which the relative cell viability came to 0.38 with HCC1937 and 0.603 with MDA-MB-231.

As to `CCCCCCCCCc1ccc(B(O)O)cc1` [4-Nonylphenylboronic acid] + COC(=O)c1ccc([C@H]2c3[nH]c4ccccc4c3C[C@H](C(=O)OC)N2C(=O)CCl)cc1 [RSL3], the relative cell viability with HCC1937 is 0.546; with MDA-MB-231, 0.732.

For `CCC(=O)Nc1cccc(Oc2nc(Nc3ccc(N4CCN(C)CC4)cc3OC)ncc2Cl)c1` + COC(=O)c1ccc([C@H]2c3[nH]c4ccccc4c3C[C@H](C(=O)OC)N2C(=O)CCl)cc1 [RSL3], the results for the relative cell viability in the assay with HCC1937 and in the assay with MDA-MB-231 were 0.121 and 0.3, respectively.

Turning to `Nc1ncnc2c1ncn2C1OC(COP(=O)(O)O)C(O)C1O` (stereo not drawn) [Adenosine 5'-monophosphate monohydrate] + COC(=O)c1ccc([C@H]2c3[nH]c4ccccc4c3C[C@H](C(=O)OC)N2C(=O)CCl)cc1 [RSL3], the relative cell viability in the assay on HCC1937 is 0.932; in the assay on MDA-MB-231, 0.622.

Consider `COc1ccc(-c2cc(=O)c3c(O)c(OC)c(O)cc3o2)cc1OC` [Eupatilin] + COC(=O)c1ccc([C@H]2c3[nH]c4ccccc4c3C[C@H](C(=O)OC)N2C(=O)CCl)cc1 [RSL3], for which the results for the relative cell viability in the assay with HCC1937 and in the assay on MDA-MB-231 were 0.354 and 0.496, respectively.

For the compound `C=CC[S+]([O-])C[C@H](N)C(=O)O` (stereo partly drawn) [Alliin] + COC(=O)c1ccc([C@H]2c3[nH]c4ccccc4c3C[C@H](C(=O)OC)N2C(=O)CCl)cc1 [RSL3], the relative cell viability was found to be 0.554 in the assay with HCC1937 and 0.704 with MDA-MB-231.

Consider `COc1ccc(C(=O)/C=C/c2ccccc2)cc1` [4'-Methoxychalcone] + COC(=O)c1ccc([C@H]2c3[nH]c4ccccc4c3C[C@H](C(=O)OC)N2C(=O)CCl)cc1 [RSL3], for which the relative cell viability in the assay with HCC1937 was 0.282; with MDA-MB-231, 0.582.

For the compound `C[C@H](CCOc1cccc(CC(=O)O)c1)N(Cc1cccc(C(F)(F)F)c1Cl)CC(c1ccccc1)c1ccccc1` + COC(=O)c1ccc([C@H]2c3[nH]c4ccccc4c3C[C@H](C(=O)OC)N2C(=O)CCl)cc1 [RSL3], the relative cell viability in the assay on HCC1937 was determined as 0.318; in the assay on MDA-MB-231 it was 0.532.

For `CCc1ccc(CCOc2ccc(CC3SC(=O)NC3=O)cc2)nc1` (stereo not drawn) [Pioglitazone] + COC(=O)c1ccc([C@H]2c3[nH]c4ccccc4c3C[C@H](C(=O)OC)N2C(=O)CCl)cc1 [RSL3], the relative cell viability with HCC1937 turned out to be 0.919; with MDA-MB-231 it was 0.629.

Regarding `CCCC[S+]([O-])c1sc2nc(-c3cccs3)cc(-c3ccccc3)c2c1N` (stereo not drawn) + COC(=O)c1ccc([C@H]2c3[nH]c4ccccc4c3C[C@H](C(=O)OC)N2C(=O)CCl)cc1 [RSL3], the relative cell viability in the assay on HCC1937 came out at 0.748; in the assay on MDA-MB-231 it was 0.513.

As for `CCCc1c(-c2ccccc2)[nH]n(-c2ccccn2)c1=O` [APX-115 free base] + COC(=O)c1ccc([C@H]2c3[nH]c4ccccc4c3C[C@H](C(=O)OC)N2C(=O)CCl)cc1 [RSL3], the values for the relative cell viability with HCC1937 and in the assay with MDA-MB-231 were 0.412 and 0.415, respectively.

With `COc1cc(N2CCN(C)CC2)ccc1Nc1ncc2c(n1)N(C)c1ccccc1C(=O)N2` + COC(=O)c1ccc([C@H]2c3[nH]c4ccccc4c3C[C@H](C(=O)OC)N2C(=O)CCl)cc1 [RSL3], the relative cell viability in the assay with HCC1937 is 0.213; with MDA-MB-231, 0.375.

Consider `COc1cc(N(C)C)cc(CN(C)CCc2ccc([N+](=O)[O-])cc2)c1O` [CDC25 Phosphatase Inhibitor I] + COC(=O)c1ccc([C@H]2c3[nH]c4ccccc4c3C[C@H](C(=O)OC)N2C(=O)CCl)cc1 [RSL3], for which the relative cell viability with HCC1937 worked out at 0.454; in the assay on MDA-MB-231 it was 0.886.

For `NC(=O)c1ncn([C@@H]2O[C@H](CO)[C@@H](O)[C@H]2O)c1N` [AICAR (Acadesine)] + COC(=O)c1ccc([C@H]2c3[nH]c4ccccc4c3C[C@H](C(=O)OC)N2C(=O)CCl)cc1 [RSL3], the relative cell viability with HCC1937 was 0.646; with MDA-MB-231, 0.584.

As to `Cc1cnc(C(=O)NCCc2ccc(S(=O)(=O)NC(=O)NC3CCCCC3)cc2)cn1` [Glipizide] + COC(=O)c1ccc([C@H]2c3[nH]c4ccccc4c3C[C@H](C(=O)OC)N2C(=O)CCl)cc1 [RSL3], the relative cell viability in the assay on HCC1937 was determined as 0.597; in the assay on MDA-MB-231 it was 0.484.

As for `Cc1ccc(CN(CC(O)COc2cccc3[nH]ccc23)C(C)(C)C)cc1` (stereo not drawn) + COC(=O)c1ccc([C@H]2c3[nH]c4ccccc4c3C[C@H](C(=O)OC)N2C(=O)CCl)cc1 [RSL3], the values for the relative cell viability with HCC1937 and in the assay on MDA-MB-231 were 0.357 and 0.804, respectively.

For `COc1ccc2[nH]cc(CCNC(C)=O)c2c1` [Melatonine] + COC(=O)c1ccc([C@H]2c3[nH]c4ccccc4c3C[C@H](C(=O)OC)N2C(=O)CCl)cc1 [RSL3], the relative cell viability in the assay on HCC1937 is 0.613; with MDA-MB-231, 0.465.

For `CCOP(=O)(OCC)C(=Cc1cc(C(C)(C)C)c(O)c(C(C)(C)C)c1)P(=O)(OCC)OCC` + COC(=O)c1ccc([C@H]2c3[nH]c4ccccc4c3C[C@H](C(=O)OC)N2C(=O)CCl)cc1 [RSL3], the relative cell viability in the assay with HCC1937 is 0.274; with MDA-MB-231 it was 0.448.

As to `NC(=O)c1cccc(-c2cccc(OC(=O)NC3CCCCC3)c2)c1` + COC(=O)c1ccc([C@H]2c3[nH]c4ccccc4c3C[C@H](C(=O)OC)N2C(=O)CCl)cc1 [RSL3], the results for the relative cell viability in the assay with HCC1937 and in the assay on MDA-MB-231 were 0.407 and 0.707, respectively.

`CCN(CC)CCN(Cc1ccc(-c2ccc(C(F)(F)F)cc2)cc1)C(=O)Cn1c(SCc2ccc(F)cc2)nc(=O)c2c1CCC2` [Darapladib] + COC(=O)c1ccc([C@H]2c3[nH]c4ccccc4c3C[C@H](C(=O)OC)N2C(=O)CCl)cc1 [RSL3]: the relative cell viability in the assay on HCC1937 was determined as 0.0907; in the assay on MDA-MB-231 it was 0.232.
